Measurements from the supplement of paper PMC12645437, “Orthogonal IMiD-Degron Pairs Induce Selective Protein Degradation in Cells” (ACS Chemical Biology, 2025).
Over roughly 8,300 sequences, “log2 fold change of degron read counts, EGFP-low vs EGFP+ sorted cells (limma voom), compound-induced degradation” has its median near -1.1; the highest 2% begin near 3.2. Only a selection was taken, and the highest values are over-represented in it overall.

T1: CRBN, Q96SW2
T1 chain: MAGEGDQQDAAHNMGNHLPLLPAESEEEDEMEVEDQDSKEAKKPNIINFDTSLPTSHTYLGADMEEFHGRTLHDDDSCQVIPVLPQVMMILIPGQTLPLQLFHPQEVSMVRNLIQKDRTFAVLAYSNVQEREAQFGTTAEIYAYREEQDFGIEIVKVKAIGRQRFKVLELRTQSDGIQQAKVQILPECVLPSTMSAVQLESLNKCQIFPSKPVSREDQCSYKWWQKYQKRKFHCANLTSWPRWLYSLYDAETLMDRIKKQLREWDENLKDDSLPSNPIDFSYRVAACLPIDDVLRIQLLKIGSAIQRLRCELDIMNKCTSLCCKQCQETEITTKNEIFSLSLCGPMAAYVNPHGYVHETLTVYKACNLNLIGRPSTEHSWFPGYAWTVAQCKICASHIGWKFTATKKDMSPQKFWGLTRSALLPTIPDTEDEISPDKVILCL


Molecular target: T1, CRBN, Q96SW2
Test: log2 fold change of degron read counts, EGFP-low vs EGFP+ sorted cells (limma voom), compound-induced degradation; higher = more compound-induced degradation of the degron-EGFP fusion; degrons are variants of IKZF1/3 zinc finger 2; compound dose not given here
Conditions: Jurkat, 18 h
[1] = compound: compound 19 (5-tert-butyl-thalidomide)
[2] = compound: compound 22 (5-morpholino-thalidomide)
[3] = compound: compound 33 (diphenyl IMiD analogue)
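Note: pooled lentiviral library of zinc finger degron-EGFP fusions in mCherry-positive Jurkat cells, FACS-sorted after compound exposure, with degron abundance counted by next-generation sequencing.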

| Sequence | log2 fold change of degron read counts [1] | log2 fold change of degron read counts [2] | log2 fold change of degron read counts [3] | log2 fold change of degron read counts (compound: thalidomide) |
| --- | --- | --- | --- | --- |
| FFCDQCGAEFTQKGNLLRHIKL [46F_47F_49D_50Q_52G_53A_54E_55F_67L_, Q9UKT9] | -0.653 | -1.5 | -2.48 | -2.75 |
| FACPVCGAFFTQKGNLLRHIKL [46F_47A_49P_50V_52G_53A_54F_55F_67L_, Q9UKT9] | 1.92 | -0.0365 | 0.632 | -0.719 |
| FECPICGHEFTQKGNLLRHIKL [46F_47E_49P_50I_52G_53H_54E_55F_67L_, Q9UKT9] | -3.46 | -3.29 | -1.58 | -1.82 |
| FLCEICGRRFTQKGNLLRHIKL [46F_47L_49E_50I_52G_53R_54R_55F_67L_, Q9UKT9] | -1.65 | -2.28 | -1.89 | -0.0712 |
| FLCNVCGASFTQKGNLLRHIKL [46F_47L_49N_50V_52G_53A_54S_55F_67L_, Q9UKT9] | -1.47 | -1.87 | -0.611 | -0.827 |
| FFCPICGHEFTQKGNLLRHIKL [46F_47F_49P_50I_52G_53H_54E_55F_67L_, Q9UKT9] | -1.46 | -1.37 | -1.31 | -1.41 |
| FMCNVCGAMFTQKGNLLRHIKL [46F_47M_49N_50V_52G_53A_54M_55F_67L_, Q9UKT9] | -2.09 | -2.13 | 0.122 | -1.26 |
| FTCNVCGALFTQKGNLLRHIKL [46F_47T_49N_50V_52G_53A_54L_55F_67L_, Q9UKT9] | -2.25 | -1.98 | -0.325 | -1.1 |
| FKCDICGAGFTQKGNLLRHIKL [46F_47K_49D_50I_52G_53A_54G_55F_67L_, Q9UKT9] | 0.734 | -1.83 | -2.3 | -1.43 |
| FLCNICGAAFTQKGNLLRHIKL [46F_47L_49N_50I_52G_53A_54A_55F_67L_, Q9UKT9] | -0.363 | -1.33 | 0.248 | 0.231 |
| FRCPICGRMFTQKGNLLRHIKL [46F_47R_49P_50I_52G_53R_54M_55F_67L_, Q9UKT9] | -1.98 | -1.28 | -0.201 | 0.319 |
| FHCNQCGHNFTQKGNLLRHIKL [46F_47H_49N_50Q_52G_53H_54N_55F_67L_, Q9UKT9] | -2.43 | -3.18 | -2.46 | -2.52 |
| FVCNICGAYFTQKGNLLRHIKL [46F_47V_49N_50I_52G_53A_54Y_55F_67L_, Q9UKT9] | -0.917 | -0.227 | 1.05 | 1.24 |
| FSCEQCGAHFTQKGNLLRHIKL [46F_47S_49E_50Q_52G_53A_54H_55F_67L_, Q9UKT9] | -1.34 | -2.19 | -1.26 | -1.95 |
| FTCPVCGACFTQKGNLLRHIKL [46F_47T_49P_50V_52G_53A_54C_55F_67L_, Q9UKT9] | 0.948 | 2.51 | 2.73 | 3.33 |
| FICPVCGACFTQKGNLLRHIKL [46F_47I_49P_50V_52G_53A_54C_55F_67L_, Q9UKT9] | -0.981 | 2.06 | 2.04 | 2.16 |
| FECPVCGACFTQKGNLLRHIKL [46F_47E_49P_50V_52G_53A_54C_55F_67L_, Q9UKT9] | 0.122 | -0.609 | 2.52 | 2.75 |
| FYCDICGAHFTQKGNLLRHIKL [46F_47Y_49D_50I_52G_53A_54H_55F_67L_, Q9UKT9] | 2.51 | 3.38 | 0.931 | -1.03 |
| FQCDICGAHFTQKGNLLRHIKL [46F_47Q_49D_50I_52G_53A_54H_55F_67L_, Q9UKT9] | -1.42 | -0.152 | -0.605 | 1.82 |
| FCCDICGAHFTQKGNLLRHIKL [46F_47C_49D_50I_52G_53A_54H_55F_67L_, Q9UKT9] | 0.131 | -0.464 | -0.191 | -0.916 |
| FWCDICGAHFTQKGNLLRHIKL [46F_47W_49D_50I_52G_53A_54H_55F_67L_, Q9UKT9] | 2.34 | 3.41 | 0.744 | -0.669 |
| FECDICGAHFTQKGNLLRHIKL [46F_47E_49D_50I_52G_53A_54H_55F_67L_, Q9UKT9] | -1.93 | -3.04 | -0.896 | -0.791 |
| FNCDICGAHFTQKGNLLRHIKL [46F_47N_49D_50I_52G_53A_54H_55F_67L_, Q9UKT9] | 0.871 | -0.896 | -1.51 | -1.76 |
